Shown are actives, neighbours in structure and some others; about 1.4% of the full set was active somewhere.
AmpC detergent: qHTS Inhibitors of AmpC Beta-Lactamase (assay with detergent); Potency, µM (series often up to 114 µM), for inactives: top-dose activity change, negative = inhibition, actives largely listed as inhibitors; AmpC hydrolysis of nitrocefin, absorbance 480 nm, 0.01% Triton; actives 0.041% (n = 370,000); AID 485294, 2010;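 further: 0% = no-compound wells and -100% = no-enzyme wells; nearly all actives have a fitted effect of over 25% in size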
Target sequence (P00811 whole entry, looked up): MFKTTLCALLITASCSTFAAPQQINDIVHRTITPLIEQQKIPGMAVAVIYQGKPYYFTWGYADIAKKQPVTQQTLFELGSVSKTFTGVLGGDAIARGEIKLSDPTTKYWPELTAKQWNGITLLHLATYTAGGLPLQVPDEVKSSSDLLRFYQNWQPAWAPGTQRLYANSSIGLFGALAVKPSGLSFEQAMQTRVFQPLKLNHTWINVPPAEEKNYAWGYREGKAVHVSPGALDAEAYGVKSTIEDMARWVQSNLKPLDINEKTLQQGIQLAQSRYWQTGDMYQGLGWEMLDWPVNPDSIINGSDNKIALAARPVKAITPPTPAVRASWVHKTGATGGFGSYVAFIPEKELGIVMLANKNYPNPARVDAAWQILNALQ
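AmpC (5.3 nM in the dispensed reagent) in 20 mM phosphate pH 7.0 with 0.01% (detergent screen) or 0.0001% Triton X-100 was preincubated with compounds for 15 min at room temperature. Nitrocefin was then added from an 800 uM solution, and hydrolysis was followed at 480 nm.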
AmpC inh no detg: qHTS Inhibitors of AmpC Beta-Lactamase (assay without detergent); Potency, µM (top dose mostly 57.1 µM), inactives show at the top dose activity change, negative = inhibition, usual class: inhibitors; AmpC nitrocefin hydrolysis, absorbance 480 nm, 0.0001% Triton; actives 0.52% (n = 330,000);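 further: plate controls were no compound for no effect and no enzyme for full effect; nearly all actives have a fitted effect of over 20% in size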
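AmpC (5.3 nM in the dispensed reagent) in 20 mM phosphate pH 7.0 with 0.01% (detergent screen) or 0.0001% Triton X-100 was preincubated with compounds for 15 min at room temperature. Nitrocefin was then added from an 800 uM solution, and hydrolysis was followed at 480 nm.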
Vaccinia mCherry: qHTS for Stage-Specific Inhibitors of Vaccinia Orthopoxvirus: mCherry Reporter Primary qHTS | Vaccinia virus mCherry reporter infection, fluorescence | Potency, µM (top dose mostly 36.5 µM), for inactives: top-dose activity change, negative = inhibition, usual class: inhibitors | actives 0.63% (n = 310,000); calls by dose curve; tested in A549 cells; further: on the % scale 0 is the no-effect control and ±100 the full control effect; nearly all actives have a fitted effect of over 35% in size
SARS PLpro yeast: qHTS of Yeast-based Assay for SARS-CoV PLP. S. cerevisiae expressing SARS-CoV PLpro, growth rescue. Potency, µM (highest dose often 32.9 µM), for the others: top-dose activity, positive = growth rescue, actives largely listed as activators. actives 0.19% (n = 330,000); calls by dose curve; further: 0% is about no effect; nearly all actives have a fitted effect of over 55% in size
AMA1 RON2 block: qHTS for Inhibitors of AMA1-RON; Towards Development of Antimalarial Drug Lead: Primary Screen; Plasmodium falciparum AMA1 (3D7) - RON2 peptide interaction; AlphaScreen AMA1-biotinylated RON2 peptide binding; Potency, µM (titrated, usually from 58.2 µM), for the others: at the highest dose activity change, negative = inhibition, most hits filed as inhibitors; actives 0.2% (n = 360,000); AID 720542, 2013;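 further: 0% = vehicle wells and -100% = peptide control; nearly all actives have a fitted effect of over 45% in size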
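AMA1 (3D7) with his tag at 25 nM final met compounds first, then biotinylated RON2 peptide at 25 nM; detection used donor plus acceptor beads, 10 µg/mL apiece, read by AlphaScreen after 30 min at room temperature.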
VACV Venus inh: qHTS for Stage-Specific Inhibitors of Vaccinia Orthopoxvirus: Venus Reporter Primary qHTS; Vaccinia virus Venus reporter expression, fluorescence; Potency, µM (titrated, usually from 36.5 µM), for the others: at the highest dose activity change, negative = inhibition, hits mostly inhibitors; actives 0.46% (n = 330,000); calls by dose curve; tested in A549 cells; further: on the % scale 0 is the no-effect control and ±100 the full control effect; nearly all actives have a fitted effect of over 30% in size
Active calls of the source: *; i = inactive; ? = inconclusive; . = no result shown. Unless noted, the call rests on the fitted dose curve; in most records, active means well fitted curve in the direction sought with a large enough effect; inconclusive means small, poorly fitted or top-dose-only effect, or another doubt; inactive means no such curve, though single readings can be large; an effect the other way counts as inactive or inconclusive. Potency means the concentration at half of the fitted maximal effect.

SMILES	AmpC detergent	AmpC inh no detg	Vaccinia mCherry	SARS PLpro yeast	AMA1 RON2 block	VACV Venus inh
O=C(NCCc1nnc2n1CCN(CC1CC=CCC1)CC2)c1ccc(F)cc1 (stereo not drawn)	.	.	i	.	.	-14.0%
O=S(=O)(c1cccc(-c2nnc(SCc3nc4ccccc4s3)o2)c1)N1CCOCC1	2.5%	46.2%	12.6µM*	-0.9%	-1.8%	?
Cc1cc(C(=O)CSc2nc3ccccc3[nH]2)c(C)n1Cc1ccco1	-13.0%	-56.5%	-5.3%	0.9%	-22.3%	-19.6%
O=C1C(NS(=O)(=O)c2cccs2)=C(N2CCN(c3cccc(C(F)(F)F)c3)CC2)C(=O)c2ccccc21	-10.7%	-58.3%	.	-6.7%	10µM*	?
COC(=O)C1=C(C)N(Cc2ccc(C)cc2)C(=O)/C1=C\c1cc(OC)c(OC)c(OC)c1	-10.7%	88.5%	-4.6%	-4.1%	35.5µM*	-0.1%
COc1ccc(-c2ccc3c(c2)S(=O)(=O)c2cccc(C(=O)NCCOc4ccccc4Cl)c2C3=O)cc1OC	.	-26.6%	?	1.7%	10.6%	7.94µM*
CCOc1ccccc1NC(=O)Nc1nnc(N2CCCC(C)C2)s1 (stereo not drawn)	-0.9%	.	-17.9%	.	.	-19.2%
COCC(=O)Nc1cc(C(=O)N2CCCCC2c2nccn2C)cc2nc(-c3ccccc3)n(C)c12 (stereo not drawn)	.	.	-25.2%	.	.	-23.8%
Cc1cc(C)nc(N/N=C/c2ccccc2OCc2ccc(Br)cc2)n1	-12.4%	17.8µM*	-10.7%	-3.4%	12.3%	-4.6%
CC(C)(CO)NC(=O)c1cnn(-c2nccc(-c3ccc4c(c3)OCO4)n2)c1C1CC1	.	.	-22.6%	.	.	-18.7%
Oc1ccc(/C=N/Nc2ccnc3cc(Cl)ccc23)c(O)c1O	-8.8%	-59.1%	-3.6%	22.5%	23.2%	4.1%
COC(=O)c1ccc(C(=O)NCC2Cc3cc(F)cc(-c4cncnc4)c3O2)cc1 (stereo not drawn)	.	.	i	.	.	0.0%
O=C(N=C1SCC(=O)N1c1ccccc1Cl)c1ccco1	?	-31.8%	.	-4.8%	-7.8%	.
COc1cccc(C(=O)CC(=O)C(=O)Nc2cc(Cl)c(OC)cc2OC)c1	-11.1%	-34.0%	.	-4.4%	43.5%	.
Cn1c(=O)c2c(nc(NCc3cccnc3)n2Cc2cccc(C(F)(F)F)c2)n(C)c1=O	?	71.9%	.	-2.0%	-0.2%	?
CC(=O)c1ccccc1C(=O)NCC1Cc2cccc(-c3cccnc3)c2O1 (stereo not drawn)	.	.	-5.3%	.	.	-9.1%
COc1ccc(C2=NN(C(=O)COC(=O)c3ccc(S(C)(=O)=O)c([N+](=O)[O-])c3)C(c3ccco3)C2)cc1 (stereo not drawn)	.	18.3%	11.2µM*	-1.0%	-0.6%	?
O=[N+]([O-])c1cc(C(F)(F)F)ccc1NC1CCN(Cc2ccccc2)CC1	0.3%	10.3%	i	-3.9%	12.6µM*	-16.9%
O=C(c1ccccc1C(=O)N1CCN(c2ccccc2F)CC1)N1CCN(c2ccccc2F)CC1	?	96.7%	.	1.3%	0.3%	-18.4%
CCOC(=O)C1CCN(Cc2ccc(O)c3ncccc23)CC1	-7.3%	-13.3%	.	?	9.47µM*	.
CC[C@H](C)[C@@H](NC(=O)O[C@@H]1C(=O)c2cc(Br)ccc2O[C@H]1c1ccc2c(c1)OCO2)C(=O)OC	-8.2%	35.5µM*	.	-5.9%	.	.
O=C(CC1C[C@H](C(=O)N2CCCCC2)[C@@]2(CCc3ccccc3)c3[nH]c4ccccc4c3CCN2C1=O)NCCc1ccccn1 (stereo partly drawn)	.	.	10µM*	.	6.6%	?

Compound activity as filed in PubChem.
